KCNH2 WT inh: blocks the wildtype human KCNH2 potassium channel; Q12809; U2OS, BacMam KCNH2, thallium flux FluxOr; active compounds read low; activity change, % at 1.84 µM; 340,000 tested, 0.37% active; AID 720551;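 active means maximum activity change below -70%; inconclusive means maximum activity change between -70% and -50%; inactive means maximum activity change above -50%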; further: on the % scale 0 is the no-effect control and ±100 the full control effect
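U2OS cells transduced with wild-type KCNH2 virus are loaded with FluxOr dye for 45 min, and thallium flux is measured in kinetic reads before and after stimulation buffer. Rate constants are normalized to DMSO controls.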
AT treatment: candidate therapy for ataxia-telangiectasia. F2112 A-T fibroblasts, KAP-1 phosphorylation AlphaLISA; neocarzinostatin DNA damage 30 min before lysis. Potency, µM (doses to about 57.5 µM), inactives show at the highest dose activation, most hits filed as activators. 320,000 tested, 0.19% active; further: potency means the concentration at half of the fitted maximal effect; % of control where 0% means no effect; nearly all actives have a fitted effect of over 45% in size
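hTERT-immortalized A-T patient fibroblasts (F2112), 500 cells/well in OPTI-MEM, 1% FBS, got compounds for 60 min, then NCS for 30 min at 37C. Lysates were then assayed for phospho-KAP-1 by AlphaLISA (anti-pKAP1 donor, anti-KAP1 acceptor beads), 6 hr at 25C.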
ALOX12 inh: inhibitors of human 12S-lipoxygenase ALOX12; P18054; purified 12hLO, xylenol orange hydroperoxide absorbance; Potency, µM (titrated, usually from 108 µM), for inactives: at the top dose activity change, negative = inhibition, most hits filed as inhibitors; 580,000 tested, 1.1% active; further: potency means the concentration at half of the fitted maximal effect; on the % scale 0 is the no-effect control and ±100 the full control effect
Target sequence (P18054 whole entry, looked up): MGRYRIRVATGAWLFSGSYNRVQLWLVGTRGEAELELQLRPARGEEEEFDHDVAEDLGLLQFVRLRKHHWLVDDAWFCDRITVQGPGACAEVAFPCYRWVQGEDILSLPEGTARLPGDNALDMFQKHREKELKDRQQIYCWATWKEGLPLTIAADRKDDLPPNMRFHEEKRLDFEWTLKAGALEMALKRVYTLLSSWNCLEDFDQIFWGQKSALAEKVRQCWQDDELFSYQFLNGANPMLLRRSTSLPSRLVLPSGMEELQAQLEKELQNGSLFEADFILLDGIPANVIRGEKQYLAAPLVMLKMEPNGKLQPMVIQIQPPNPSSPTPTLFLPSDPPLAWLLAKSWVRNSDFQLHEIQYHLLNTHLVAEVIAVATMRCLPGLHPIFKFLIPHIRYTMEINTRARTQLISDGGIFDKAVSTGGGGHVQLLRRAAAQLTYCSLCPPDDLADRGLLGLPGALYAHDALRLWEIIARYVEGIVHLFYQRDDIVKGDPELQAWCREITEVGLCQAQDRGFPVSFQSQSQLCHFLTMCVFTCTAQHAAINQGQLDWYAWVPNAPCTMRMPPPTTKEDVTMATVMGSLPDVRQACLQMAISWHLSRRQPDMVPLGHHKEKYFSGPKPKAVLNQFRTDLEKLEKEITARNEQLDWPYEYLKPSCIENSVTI
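Purified human 12hLO (150 nM final) in 25 mM Hepes, 0.01% Triton X-100, pH 7.0 was preincubated 15 min at room temperature with compound. Then 40 uM arachidonic acid was added, 30 min. Hydroperoxide was read by Fe-XO absorbance ratio 573/405 nm.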
KCNH2 3.1 inh: blocks the human KCNH2 3.1 channel isoform. 340,000 tested, 0.95% active. U2OS KCNH2 3.1, thallium flux FluxOr; active compounds read low. activity change, % (tested at about 1.8 µM);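 active means maximum activity change below -70%; inconclusive means maximum activity change from -70% to -50%; inactive means maximum activity change above -50%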;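 further: thallium influx rate constant from kinetic fluorescence after stimulation buffer; on the % scale 0 is the no-effect control and ±100 the full control effect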
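Steps: virus added to U2OS suspension (4 h, RT, dark); medium with 10% FBS added, cells plated, 37 C overnight; FluxOr/Red40 loading buffer 45 min RT; stimulation buffer, 2 min kinetic read; rate constant normalized.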
* marks the source's active call; other numbers are inactive results; i = inactive; ? = inconclusive; nt = no result given; [ ] = dose if it differs, or a comment. In the library only some 1.8% were active in any assay of this set; here they are far more common. Unless noted, the call rests on the fitted dose curve; in most records, active means well fitted curve in the direction sought with a large enough effect; inconclusive means small, poorly fitted or top-dose-only effect, or another doubt; inactive means no such curve, though single readings can be large; an effect the other way counts as inactive or inconclusive.

SMILES	KCNH2 WT inh	AT treatment	ALOX12 inh	KCNH2 3.1 inh
COc1ccc(C(=O)NC(=S)NNC(=O)c2ccco2)cc1	-1.2	-6.3%	?	7.7
O=C(Nc1ccccc1SC(=O)c1ccccc1)c1ccccc1	-0.4	nt	5.62µM*	9.0
Cc1oc(-c2ccccc2)nc1CN(C)CC(=O)N(C)C	nt	nt	-2.1%	nt
Cc1ccc(C(O)Cn2ccn3nc(-c4ccc(F)cc4)cc3c2=O)cc1 (stereo unspecified)	nt	nt	3.1%	nt
CC1CC2=C(NC(=S)NC2c2cccc(F)c2)/C(=C/c2cccc(F)c2)C1 (stereo unspecified)	4.1	-25.1%	28.2µM*	-0.3
COc1ccc(C(=O)OCc2c(-c3ccccc3)ncc3ccccc23)cc1	-12.3	9.7%	-14.7%	-70.0*
CC1=C(O)C(=O)C(C2=C(O)C(=O)C(C)=C(O)C2=O)=C(O)C1=O	0.2	nt	?	0.8
Cc1ccc(Cn2cc(-c3ccncc3)cc2C(=O)NCC2CC2)cc1	nt	nt	3.3%	nt
COc1ccc(C=NNC(=S)NC23CC4CC(CC(C4)C2)C3)cc1OC	4.1	nt	44.7µM*	8.4
O=C(/C=C\NCC(=O)c1ccccc1)c1ccc2ccccc2c1	-2.7	-4.4%	35.5µM*	6.1
COc1cc(Br)cc(CN2CCN(C/C=C/c3ccccc3)CC2)c1O	-23.6	-3.8%	14.1µM*	-71.4*
Cc1cc(C)c2c(=O)n(CC(=O)Nc3ccccc3)c(=O)n(-c3ccccc3)c2n1	nt	nt	-7.5%	nt
COc1ccc(SC[C@H](Cc2ccccc2)N2CC[C@@H](C)CCC2=O)cc1	3.2	8.8%	?	?
CCc1ccc(NC(=O)CSc2nc3ccccc3c(=O)n2CCCN2CCC(C)CC2)cc1	-135.5*	5.0%	7.1%	-97.2*
O=C(Cc1cccc(Cl)c1)N1CCCC(c2nn(-c3cccc(Cl)c3)c(=O)[nH]2)C1 (stereo unspecified)	nt	nt	15.8µM*	nt
CCN(CC)CCNC(=S)NC(=O)c1cn(-c2ccccc2)nc1-c1ccc(OC)cc1	7.1	-4.4%	44.7µM*	-9.2
Cc1ccc(C(=O)Nc2nc(C)c(C(=O)N(C)C)s2)o1	-12.1	2.3%	109.8%	-13.7
COc1ccc(C2C(C(C)=O)=C(O)C(=O)N2c2nc3ccccc3s2)cc1OC (stereo unspecified)	3.9	-1.3%	44.7µM*	-4.4
Cc1cc(C(=O)N2C[C@@H](Oc3ccccc3)C[C@H]2C(=O)N2CCCC2)nn1C	nt	nt	27.5%	nt
Cc1cnc(CCNC(=O)COc2ccccc2)n1C1CCC1	nt	nt	57.7%	nt
Cc1c(NS(=O)(=O)c2cccs2)cccc1-c1nc2cccnc2s1	-3.3	-3.8%	?	-87.5*
Cc1ccc(SCc2cc(=O)c3c(=O)n(-c4ccccc4)[nH]c3[nH]2)cc1	1.3	-0.5%	35.5µM*	9.5
O=C(CCc1ncc(-c2ccc(F)cc2)o1)NCCN1CCOCC1	nt	nt	-58.0%	nt
CC1=CC(=O)C(C(=O)/C=C/c2ccc(C)s2)C(=O)O1 (stereo unspecified)	nt	nt	14.1µM*	nt
Cc1ccc(OCCN2CCN(c3nc(NCc4ccco4)c4ccccc4n3)CC2)cc1	-131.3*	-1.6%	?	-104.0*
SMILES	KCNH2 WT inh	AT treatment	ALOX12 inh	KCNH2 3.1 inh
Cc1cc2nc3ccc(=[N+](C)C)cc-3sc2cc1N	2.5	15.8µM*	nt	-93.7*
COc1ccccc1Nc1nc(N)nc(CN2CCC(C)CC2)n1	52.4	2.6%	-2.3%	-26.6
Cc1ccc(NC(=O)CCCN2C(=O)/C(=C/C=C/c3ccccc3)SC2=S)cc1	0.3	0.6%	-15.2%	2.6
COC(=O)[C@H](Cc1ccccc1)NC(=O)N1CCCCCC1	nt	10.6%	28.6%	-0.7
Cc1ccc(C(=O)N/C(=C\c2ccc(Cl)cc2)C(=O)NCCN2CCOCC2)cc1	-93.3*	9.8%	11.1%	?
COCCNC(=O)[C@@H]1C[C@H](Oc2ccccc2)CN1C(=O)c1ccc(OC)cc1OC	nt	nt	19.3%	nt
O=C1S/C(=C/c2ccc(N3CCOCC3)o2)C(=O)N1Cc1ccc(F)cc1	-25.2	0.1%	10µM*	-30.8
CCN1C(=O)C2(CC(=O)Nc3[nH]ncc32)c2cc(C)ccc21 (stereo unspecified)	nt	nt	-0.6%	nt
CCN(CC)c1ccc(S(=O)(=O)N2CCOCC2)cc1NC(=O)c1cc(=O)c2ccccc2o1	0.2	2.8%	-0.5%	-74.5*
O=C(C1CCCN(Cc2cccc3ccccc23)C1)N1CCc2ccccc2C1 (stereo unspecified)	nt	nt	0.631µM*	nt
O=C(NC(Cc1ccccc1)C(=O)N1CCCCCC1)c1ccccc1 (stereo unspecified)	1.5	19.0%	13.2%	-12.0
CCNC(=S)N/N=C/c1cccc(OCc2c(F)cccc2Cl)c1	-7.1	-1.2%	39.8µM*	-14.6
COc1ccc(C(=O)COc2ccc3c(c2)OCO3)cc1OC	nt	nt	44.7µM*	nt
Cc1ccc2nc(NCCCO)nc(-c3ccccc3)c2c1	-4.5	nt	?	-2.2
Nc1nc(-c2ccc(Cl)cc2)nn1C(=O)c1ccc(F)cc1	nt	nt	-14.2%	nt
CCSc1n[nH]c(=S)s1	-0.8	-1.3%	44.7µM*	10.9
NNc1c(F)c(F)c(Br)c(F)c1F	nt	nt	12.6µM*	nt
Cc1[nH]c(=S)sc1Cc1ccc(Cl)c(Cl)c1	nt	1.2%	31.6µM*	nt
Cc1cc(=O)n(CC(=O)NC(C)c2ccccc2)c2c1c(C)nn2C (stereo unspecified)	nt	nt	50.1µM*	nt
Cc1cc(C(=O)N/N=C/c2cccc(OC(=O)c3cccc(Br)c3)c2)n[nH]1	-151.2*	4.5%	-1.6%	-190.6*
NNC(=O)CN1C(c2cccc(Cl)c2)=Nc2ccc(Br)cc2C1c1ccccc1 (stereo unspecified)	-2.2	4.4%	0.0%	-12.7
CCc1cccc(C)c1NC(=O)c1cccc(N(C)C)c1	7.8	-1.8%	22.4µM*	-20.2
Cc1ccc(NC(=O)Cn2c(=O)cc(-c3ccccc3)c3c(C)nn(C)c32)c(Cl)c1	nt	nt	-22.1%	nt
Cc1ccc(C2=C(O)C(=O)C(c3ccc(C)cc3)=C(O)C2=O)cc1	-19.0	nt	1.12µM*	-3.2
CC1(C)CC(N2CCCC2)=CC(=[N+]2CCCCC2)C1	-1.4	-5.0%	39.8µM*	26.7
CCCCn1c(N)c(N(CCC(C)C)C(=O)C2CC(=O)N(c3ccc4c(c3)OCCO4)C2)c(=O)[nH]c1=O (stereo unspecified)	-1.8	11.0%	-17.3%	-4.0
O=C(NCCc1ccccc1)c1ccc(CS(=O)(=O)Cc2ccccc2Cl)o1	nt	nt	0.0%	nt

Source: PubChem (National Center for Advancing Translational Sciences (NCATS))
